Screening results from PubChem.
RE007 growth inh – less growth of the S. pombe RE007 Vpr strain. S. pombe RE007 Vpr strain, BacTiter-Glo ATP luminescence, 24 h. AID 651644. Potency, µM (titrated, usually from 92.2 µM), inactives show at the highest dose activity change, negative = less growth, actives largely listed as inhibitors. 360,000 compounds, 0.21% hits; active = well fitted falling curve with a large enough effect; inconclusive = small, poorly fitted or top-dose-only effect; inactive = no such curve, though single readings can be large or run the other way; also: potency is read from the fitted curve at half-maximal effect; nearly all actives have a fitted effect of over 50% in size
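Fission yeast RE007 carrying one integrated HIV-1 vpr copy, seeded at OD 0.01 in PMG+AL medium with 23 nL pinned compound. Grown 24 h at 30 degrees; viability read by BacTiter-Glo luminescence after 5 min.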
FMDV inh – antivirals against foot and mouth disease virus | FMDV antiviral cell-based qHTS | Potency, µM (top dose mostly 57.9 µM), for the others: top-dose activity change, negative = inhibition, most hits filed as inhibitors | 410,000 compounds, 1.2% hits | AID 1159524; calls by dose curve; tested in HEK293T cells; also: read-out not given here; potency is read from the fitted curve at half-maximal effect; nearly all actives have a fitted effect of over 45% in size
Tb PYK inh – blocks Trypanosoma brucei pyruvate kinase. Q57TT1. TbPYK enzyme, Kinase-Glo Plus ATP luminescence, 45 min. Potency, µM (top dose mostly 76.8 µM), for inactives: at the highest dose activity, negative = inhibition, hits mostly inhibitors. 410,000 compounds, 0.12% hits. AID 624173; also: potency is read from the fitted curve at half-maximal effect; nearly all actives have a fitted effect of over 50% in size
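Screened from lowest to highest concentration, compounds were pinned into TbPYK/substrate mixtures, and ADP (130 uM final) was added. Plates sat at room temperature for 45 min prior to Kinase-Glo Plus detection by luminescence.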
HCMV inh – human cytomegalovirus inhibition; HFF cells, HCMV-luciferase reporter, 72 h; stronger effect = lower value; activity change, negative = inhibition, % at 57.5 µM; 410,000 compounds, 4.5% hits; AID 1259415; in the data active = activity change below about -60%; inconclusive = no clear call, values can overlap the other calls; inactive = above about -39%
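Compounds were evaluated in HFFs infected with an HCMV luciferase reporter virus (MOI 1 PFU/cell). Luciferase in lysates collected 72 h post infection served as the replication measure.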
Sm TGR block – inhibitors of Schistosoma mansoni thioredoxin glutathione reductase; AID 485364; Potency, µM (top dose mostly 114 µM), inactives show top-dose activity change, negative = inhibition, most hits filed as inhibitors; Q962Y6; 360,000 compounds, 3% hits; purified TGR, DTNB reduction, TNB absorbance 405 nm; also: potency is read from the fitted curve at half-maximal effect; nearly all actives have a fitted effect of over 60% in size
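Kinetic colorimetric format: TGR-catalysed, NADPH-driven DTNB reduction monitored via TNB absorbance. Enzyme dispensed at 20 nM; compound exposure 15 min at room temperature before reaction start.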
Giardia FBPA inh – Giardia lamblia aldolase inhibition; A8B2U2; purified Giardia FBPA; Potency, µM (highest dose often 59.6 µM), for the others: at the top dose activity, negative = inhibition, actives largely listed as inhibitors; 290,000 compounds, 0.71% hits; AID 2451; also: potency is read from the fitted curve at half-maximal effect; nearly all actives have a fitted effect of over 55% in size
Target sequence (A8B2U2 whole entry, looked up): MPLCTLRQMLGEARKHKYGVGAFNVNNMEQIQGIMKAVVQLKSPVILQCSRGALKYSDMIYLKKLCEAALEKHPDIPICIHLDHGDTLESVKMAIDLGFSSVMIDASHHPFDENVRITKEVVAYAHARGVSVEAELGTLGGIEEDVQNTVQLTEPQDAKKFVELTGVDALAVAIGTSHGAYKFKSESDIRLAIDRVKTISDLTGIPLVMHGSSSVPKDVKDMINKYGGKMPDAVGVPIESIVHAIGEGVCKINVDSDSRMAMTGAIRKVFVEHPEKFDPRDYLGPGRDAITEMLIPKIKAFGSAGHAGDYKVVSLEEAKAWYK
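Giardia FBPA (40 nM reagent) was preincubated 10 min at RT with compound (up to 57.5 uM final), then substrate plus GAPDH/TPI/NAD/arsenate coupling system with diaphorase/resazurin was added; resorufin fluorescence (525/598 nm) was read after 20 min.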
Numbers without * were called inactive; ? = inconclusive; nt = not tested or not shown; + = active, no number; [ ] = dose if it differs, or a comment. The list is not random: actives were taken first. Their share in the collection is about 7.7%. Unless noted, calls follow the shape of the dose curve; as a rule, active = well fitted curve in the direction sought with a large enough effect; inconclusive = small, poorly fitted or top-dose-only effect, or another doubt; inactive = no such curve, though single readings can be large; an effect the other way counts as inactive or inconclusive. % is scaled to controls: 0 for no effect and ±100 for the full control effect.

SMILES	RE007 growth inh	FMDV inh	Tb PYK inh	HCMV inh	Sm TGR block	Giardia FBPA inh
CC(C)N1C(=O)/C(=C/c2nc3ccccc3c(=O)n2-c2ccccc2)c2ccccc21	-5.0%	28.2µM*	-3.9%	-104.9*	2.3%	20.5%
COc1ccc(C(c2nnnn2C(C)(C)C)N2CCN(c3nc4ccccc4s3)CC2)cc1 (stereo not given)	17.5%	-21.6%	-7.5%	28.2	-13.9%	-0.8%
COc1ccc(N=N/C(=C\O)C(=O)c2cccs2)cc1	38.0%	-7.8%	-4.8%	-92.5*	12.0%	0.0%
O=C1CC(N2CCCc3ccccc32)C(=O)N1c1ccccc1Cl (stereo not given)	-25.2%	-28.4%	-12.7%	30.4	20µM*	9.6%
COc1ccnc(N2CCN(c3ccc(Cl)cc3)CC2)c1C#N	-3.2%	?	1.4%	-67.8*	12.1%	-0.6%[12.9 µM]
Cc1ccc(NS(=O)(=O)c2cccs2)nc1	-3.4%	22.0%	0.6%	26.4	9.9%	-17.6%
CC(C)=CCc1cc([C@@H]2COc3c(ccc4c3C=CC(C)(C)O4)C2)c(O)cc1O	?	?	-1.1%	-106.4*	nt	nt
COc1ccc(S(=O)(=O)N(Cc2nc(-c3ccc(Cl)cc3)no2)C2CCCCC2)cc1	nt	7.6%	1.9%	-23.5	-1.9%	nt
CCOC(=O)C1=CCN(S(=O)(=O)c2ccc(Cl)cc2)C1c1cccc(F)c1 (stereo not given)	nt	nt	nt	-26.9	nt	nt
O=C(NC(=S)Nc1ccc(Cl)cc1)c1ccccc1	5.4%	36.4%	0.2%	72.1	?	-21.4%
CCOC(=O)c1ccc(N2C(=O)CC(N3CCC(O)(c4ccc(Br)cc4)CC3)C2=O)cc1 (stereo not given)	-5.6%	?	-9.3%	-28.5	50.1µM*	3.6%
CCOc1ccc(NC(=O)Cn2nnc(-c3nc(-c4ccncc4)no3)c2N)cc1	nt	21.2%	2.6%	1.4	0.8%	nt
CCC(=O)NCc1nc(-c2cccc(NC(=O)c3ccc(C)s3)c2)oc1C	nt	12.7%	nt	nt	nt	nt
C=CCNC1=C(Cl)C(=O)N(Cc2ccccc2)C1=O	47.7%	-4.3%	-5.6%	101.3	39.8µM*	1.8%
C=C1C(=O)[C@]23C[C@H]1CC[C@H]2[C@]1(C)[C@@H](OC(C)=O)CC[C@@](C)(C(=O)O)[C@H]1C[C@@H]3O	-1.3%	0.0%	-17.1%	-65.5*	nt	nt
Cc1nn2c(-c3cccc(NC(=O)c4ccc(Cl)cc4)c3)nnc2c2ccccc12	nt	-9.6%	5.2%	-29.4	?	nt
CC(C)(C)c1nc(NC(=O)Nc2ccccc2)sc1Br	-10.4%	?	1.7%	-97.3*	6.4%	-4.6%
O=C(C1=NNCC1c1ccccc1)C1OC1c1ccccc1 (stereo not given)	-5.1%	-3.4%	-6.1%	-31.4	22.4µM*	8.6%
COc1cc(OC)c2nc(-c3cc4c(c(OC)c3)OCCN(Cc3cn(C)nc3C)C4)cc(C)c2c1	nt	-11.6%	nt	nt	nt	nt
Cc1cc(=O)oc2cc(Oc3ccc([N+](=O)[O-])cc3[N+](=O)[O-])ccc12	0.3%	35.5µM*	0.9%	3.5	50.1µM*	-5.2%
O=C(Nc1cccc(-c2cn3c(n2)SCC3)c1)c1ccc2ccccc2n1	2.1%	16.5%	-5.7%	312.2	2.0%	-8.9%
CCCn1c(=O)c2sccc2n2c(CCCC(=O)N3CCN(c4ccccc4OC)CC3)nnc12	nt	-16.3%	-5.8%	-30.2	4.5%	nt
CS(=O)(=O)c1ccc(C(=O)C2C(=O)CCCC2=O)c([N+](=O)[O-])c1	nt	nt	-8.1%[157 µM]	nt	nt	nt
CC(=O)N[C@@H](C)C(=O)NCC1Cc2cccc(-c3ccccc3C(F)(F)F)c2O1 (stereo not given in full)	nt	-7.1%	nt	nt	nt	nt
CC(=O)Nc1ccc(Nc2nc(-c3cc4ccccc4oc3=O)cs2)cc1	-4.5%	-29.8%	-6.0%	1.5	-26.8%	-7.0%
SMILES	RE007 growth inh	FMDV inh	Tb PYK inh	HCMV inh	Sm TGR block	Giardia FBPA inh
Cc1cc(NC(=O)CSc2nnc(C3COc4ccccc4O3)n2C)no1 (stereo not given)	-12.1%	14.3%	8.2%	-78.1*	-3.1%	1.3%
COc1ccc(-n2c(CN3CCN(c4ccccc4)CC3)nc3ccc([N+](=O)[O-])cc3c2=O)c(OC)c1	2.9%	-8.4%	-0.9%	-78.5*	?	-5.0%
COc1cccc(CN2CCNC(=O)C2CC(=O)NCCCN2CCCC2=O)c1 (stereo not given)	-8.2%	-5.8%	-3.7%	-23.3	17.8µM*	nt
O=C(Cc1ccc(F)cc1)N1CCN=C1SCc1ccc([N+](=O)[O-])cc1	-19.7%	-19.5%	2.1%	-68.2*	-18.2%	0.7%
CN1/C(=C\C(=O)C[n+]2ccc3ccccc3c2)C(C)(C)c2ccccc21	?	?	-0.6%	-96.5*	-18.1%	-2.4%
COc1ccc(NC2Oc3cc4c(cc3C(c3cc(OC)c(OC)c(OC)c3)C2C)OCO4)cc1 (stereo not given)	7.5%	-23.0%	-3.8%	-77.0*	nt	nt
Nc1c(C(=O)c2ccc(Cl)cc2)sc2nsc(SCCN3CCOCC3)c12	17.9%	?	-17.0%	-15.5	-18.1%	?
Cc1cc(N2CCOCC2)n2cc(-c3ccccc3)nc2n1	-7.7%	-12.2%	-2.6%	32.2	-3.2%	0.0%
C[C@H]1OC(OC2C(O)[C@@H](O)C(OC3C(O)[C@@H](O)C(O)O[C@@H]3CO)O[C@@H]2CO)[C@H](O)C(O)C1N[C@H]1C=C(CO)[C@@H](O)[C@H](O)C1O (stereo not given in full)	nt	nt	1.0%	nt	nt	4.3%
Cc1ccc(CNC(=O)C2CC3Cn4c(nc5ccccc54)C3N2C)o1 (stereo not given)	-7.3%	-11.7%	-22.1%	2.5	35.5µM*	nt
Cc1c(Cl)cccc1N=Cc1ccc([N+](=O)[O-])s1	15.8µM*	0.0%	-20.1%	-107.8*	39.8µM*	-0.5%
CC(=O)N1[C@@H]2Cn3c(ccc(-c4ccccc4F)c3=O)[C@H]1[C@@H](C(=O)N1CCOCC1)[C@@H]2CO	nt	nt	nt	-19.2	nt	nt
CCc1ccccc1NC(=O)/C(=C/c1ccco1)c1ccccc1	-7.7%	?	-5.6%	-23.9	35.5µM*	-13.2%
COCc1cc(N2CCN(C(=O)OC(C)(C)C)C[C@@H]2C)ccc1N1CC[C@@H](O)C1	nt	nt	nt	18.9	nt	nt
Cc1nn(C)c(C(=O)Nc2ccn(Cc3ccccc3F)n2)c1[N+](=O)[O-]	?	-11.4%	-0.8%	?	3.0%	6.6%
c1ccc(OCc2noc(CN3CCC(C4CCCCC4)C3)n2)cc1 (stereo not given)	?	-15.5%	7.1%	-61.5*	-9.3%	5.2%
COC(=O)[C@H](Cc1ccccc1)N1CC(N2CCCC2)CS1(=O)=O (stereo not given in full)	nt	nt	nt	-17.2	nt	nt
CC(C)CC[n+]1ccccc1/C=C/c1ccc(N(C)C)cc1	-18.3%	?	-5.7%	-102.3*	0.0%	-1.2%
